Records with an inconclusive call do not appear. Calls of active or inactive are those of the source. How the source made its calls, unless noted: active means hit-call score of the fitted dose curve at least 0.9, where 1 is the maximum; inconclusive means response in the unintended direction; inactive means score below 0.9.
How the values were obtained:
[1] = molecular target: Cellular tumor antigen p53 (Homo sapiens) (UniProt P04637); test: TOX21_p53_BLA_p2_ratio: Tox21 HCT-116 p53 Agonism Beta-lactamase Assay, Ratio, Phase 2 (AID 2283592)
How it was run: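 HCT-116 cells with p53-responsive beta-lactamase reporter, 4000 cells/well, preincubated 5 h, then compound in DMSO (217-fold dilution) for 16 h at 37C. CCF4-AM substrate 2 h at room temperature; 460/530 nm emission ratio fitted upward versus DMSO.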

[2] = molecular target: Cellular tumor antigen p53 (Homo sapiens) (UniProt P04637); test: TOX21_p53_BLA_p3_ratio: Tox21 HCT-116 p53 Agonism Beta-lactamase Assay, Ratio, Phase 3 (AID 2283596)
How it was run: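 HCT116 p53-bla cells (4000/well) given compound in DMSO (217-fold dilution) after 5 h, incubated 16 h at 37C. CCF4-AM substrate 2 h at room temperature; 460/530 nm emission ratio, gain fitted against DMSO.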

[3] = TOX21_p53_BLA_p4_viability: Viability Assessment in the Tox21 HCT-116 p53 Agonism Beta-lactamase Assay, Phase 4 (AID 2283597);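 further: hits lower the luminescence signal meaning cytotoxicity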
How it was run: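 HCT-116 p53-bla cells, 4000/well, dosed after 5 h attachment and incubated 16 h at 37 °C, 5% CO2. Viability from CellTiter-Glo ATP luminescence after 30 min at room temperature, taken after the beta-lactamase read; loss of signal indicates cytotoxicity.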

[4] = molecular target: Cellular tumor antigen p53 (Homo sapiens) (UniProt P04637); test: TOX21_p53_BLA_p5_ratio: Tox21 HCT-116 p53 Agonism Beta-lactamase Assay, Ratio, Phase 5 (AID 2283599)
How it was run: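 HCT-116 p53-bla cells (4000/well) plated 5 h, dosed with compound (217-fold DMSO dilution) for 16 h at 37 C; CCF4-AM substrate 2 h at room temperature. Activity is the 460/530 nm emission ratio (405 nm excitation), fitted in gain-of-signal direction versus DMSO.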

[5] = molecular target: Cellular tumor antigen p53 (Homo sapiens) (UniProt P04637); test: TOX21_p53_BLA_p4_ratio: Tox21 HCT-116 p53 Agonism Beta-lactamase Assay, Ratio, Phase 4 (AID 2283601)
How it was run: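 HCT-116 p53 beta-lactamase reporter cells (4000/well) preincubated 5 h, then compound (217-fold dilution of DMSO stock) for 16 h at 37C. CCF4-AM substrate added 2 h at room temperature; 460/530 nm emission ratio fitted upward versus DMSO.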

[6] = molecular target: Thyroid hormone receptor alpha (Rattus norvegicus) + Thyroid hormone receptor beta (Rattus norvegicus) (UniProt P18113+P63059); test: TOX21_TR_LUC_GH3_Antagonist_Followup: Tox21 GH3 Thyroid Hormone Receptor Antagonism Luciferase Follow-Up Assay (AID 2283942)
How it was run: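 Antagonist mode: GH3 cells seeded 1,500/well, compounds at 15 concentrations (92 uM to 5nM final) plus T3 at 1.0 nM final, 24 h at 37C. Luciferase read with ONE-Glo after 30 min at room temperature.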

THRA (gene 7067) = THRA (gene 7067) (UniProt P10827); test: TOX21_TRA_COA_Antagonist_Followup_ratio: Tox21 Thyroid Hormone Receptor alpha Antagonism through Coactivator Recruitment Follow-Up Assay, Ratio (AID 2283953)
How it was run: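 520:495 nm emission ratio (excitation 340 nm) reports fluorescein-SRC-2 peptide recruitment to GST-TRα LBD by TR-FRET with Tb anti-GST antibody. Values were normalized to DMSO (0%) and T3 control wells (100%); loss of signal indicated antagonism.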

THRB (gene 7068) = THRB (gene 7068) (UniProt P10828); test: TOX21_TRB_COA_Antagonist_Followup_ratio: Tox21 Thyroid Hormone Receptor beta Antagonism through Coactivator Recruitment Follow-Up Assay, Ratio (AID 2283967)
How it was run: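 Cell-free TR-FRET: GST-TRb LBD (5.0 nM) with fluorescein-SRC-2 peptide (200 nM) and Tb anti-GST antibody (2 nM), 0.10% BSA. 520:495 nm emission ratio normalized to DMSO (0%) and T3 (100%).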

[7] = molecular target: Retinoic acid receptor RXR-alpha (Homo sapiens) (UniProt P19793); test: TOX21_TR_RXR_BLA_Antagonist_Followup_ratio: Tox21 Thyroid Hormone Receptor beta Retinoid X Receptor alpha (RXRa) Antagonism Beta-lactamase (BLA) Follow-Up Assay, Ratio (AID 2283972)
How it was run: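 RXRa-UAS-bla HEK293T cells, 2,500/well in phenol red-free DMEM with 2% charcoal-stripped FBS, 5 h attachment, then compounds (11 concentrations, triplicate) for 16 h at 37C; FRET-B/GCCF4-AM substrate 2 h RT; 460:530 nm ratio, loss of signal vs DMSO.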

[8] = TOX21_TR_RXR_BLA_Antagonist_Followup_viability: Viability Assessment in the Tox21 Thyroid Hormone Receptor beta Retinoid X Receptor alpha (RXRa) Antagonism Beta-lactamase (BLA) Follow-Up Assay (AID 2283979)
How it was run: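 RXRa-bla HEK293T cells (2,500/well, phenol red-free DMEM, 2% charcoal-stripped FBS) were attached 5 h, then exposed to compounds at 11 concentrations in triplicate for 16 h at 37C. Viability measured by CellTiter-Glo ATP luminescence, bidirectional fitting versus DMSO.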

[9] = TOX21_p53_BLA_p5_viability: Viability Assessment in the Tox21 HCT-116 p53 Agonism Beta-lactamase Assay, Phase 5 (AID 2283600)
How it was run: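 HCT-116 p53 beta-lactamase reporter cells, 4000/well, were exposed to compound (pin transfer, 217-fold dilution) for 16 hours at 37C. Cellular ATP was read by CellTiter-Glo luminescence after 30 min at room temperature.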

PGR (gene 5241) [10] = molecular target: PGR (gene 5241) (UniProt P06401); test: TOX21_PR_BLA_Followup_Agonist_ratio: Tox21 HEK293 Progesterone Receptor (PR) Agonism Beta-lactamase Follow-Up Assay, Ratio (AID 2283933)
How it was run: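 PR-UAS-bla HEK293T cells in medium with 2% charcoal-stripped FBS were dosed after 6 h plating and incubated 16 h at 37C. LiveBLAzer FRET substrate was added for 2 h at room temperature. Cleaved/uncleaved substrate ratio fitted against DMSO; CellTiter-Glo viability run in the same wells.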

PGR (gene 5241) [11] = molecular target: PGR (gene 5241) (UniProt P06401); test: TOX21_PR_BLA_Followup_Antagonist_ratio: Tox21 HEK293 Progesterone Receptor (PR) Antagonism Beta-lactamase Follow-Up Assay, Ratio (AID 2283934)
How it was run: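 PR-UAS-bla HEK293T cells, 3,000/well in 2% charcoal-stripped FBS, given compound plus 1nM R5020 agonist for 16 hr at 37C. Beta-lactamase FRET substrate 2 hours, ratio cleaved/uncleaved fluorescence; viability by CellTiter-Glo in same wells.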

[12] = TOX21_PR_BLA_Followup_Agonist_viability: Viability Assessment in the Tox21 HEK293 Progesterone Receptor (PR) Agonism Beta-lactamase Follow-Up Assay (AID 2283935);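 further: signal loss means lower viability so actives are cytotoxic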
How it was run: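 PR-UAS-bla HEK293T cells in 2% charcoal-stripped FBS medium, plated 6 hr before compound addition, exposed 16 hr at 37C. Viability read by CellTiter-Glo ATP luminescence after 30 min at room temperature, in the same wells as the beta-lactamase readout.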

[13] = TOX21_PR_BLA_Followup_Antagonist_viability: Viability Assessment in the Tox21 HEK293 Progesterone Receptor (PR) Antagonism Beta-lactamase Follow-Up Assay (AID 2283936);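 further: hits lower the luminescence signal meaning cytotoxicity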
How it was run: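 PR-UAS-bla HEK293T cells (3,000/well, 2% charcoal-stripped FBS) given compound plus R5020 agonist, 16 h at 37C. CellTiter-Glo added after bla read, 30 min at room temperature; luminescence loss indicates cytotoxicity.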

PGR (gene 5241) [14] = molecular target: PGR (gene 5241) (UniProt P06401); test: TOX21_PR_LUC_Followup_Agonist: Tox21 HEK293 Progesterone Receptor (PR) Agonism Luciferase Follow-Up Assay (AID 2283937; active means hit-call score of the fitted dose curve at least 0.9, where 1 is the maximum; inactive means score below 0.9)
How it was run: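 HEK293-PR-A-luc cells, conditioned 5 days in 10% charcoal-stripped FBS medium, seeded 3,000/well for 5 h, then compound-treated 16 h at 37C. ONE-Glo luminescence read after 30 min at room temperature; gain of signal versus DMSO.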

PGR (gene 5241) [15] = molecular target: PGR (gene 5241) (UniProt P06401); test: TOX21_PR_LUC_Followup_Antagonist: Tox21 HEK293 Progesterone Receptor (PR) Antagonism Luciferase Follow-Up Assay (AID 2283938);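 further: curve fitted upward as signal gain over DMSO baseline despite antagonist label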
How it was run: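 HEK293-PR-A-luc cells, 3,000/well, preincubated 5 h at 37C before compound addition in DMSO; 16 h compound exposure at 37C. ONE-Glo luciferase luminescence read after 30 min at room temperature, fitted relative to DMSO baseline.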

[16] = TOX21_PR_LUC_Followup_Antagonist_viability: Viability Assessment in the Tox21 HEK293 Progesterone Receptor (PR) Antagonism Luciferase Follow-Up Assay (AID 2283940)
How it was run: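 HEK293-PR-A-luc cells kept in charcoal-stripped FBS medium were plated 5 h before compound addition, then exposed 16 h at 37C; viability read as cellular ATP by luciferase luminescence, loss of signal indicating cytotoxicity.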

[17] = TOX21_PR_LUC_Followup_Agonist_viability: Viability Assessment in the Tox21 HEK293 Progesterone Receptor (PR) Agonism Luciferase Follow-Up Assay (AID 2283941);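 further: loss of signal means cytotoxicity so actives lower viability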
How it was run: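 HEK293-PR-A-luc cells, kept in 10% charcoal-stripped FBS medium, were treated with compounds for 16 h at 37C. Viability read as cellular ATP by luciferase-coupled luminescence; loss of signal indicates cytotoxicity.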

[18] = CCTE_Harrill_HTTr_Viability_MCF7: CCTE's 6-hour Cell Viability Assessment for the High-Throughput Transcriptomics (HTTr) Platform, in MCF-7 cells cultured in DMEM + 10% fetal bovine serum, Harrill Lab (AID 2284010; active means hit-call score of the fitted dose curve at least 0.9, where 1 is the maximum; inactive means score below 0.9)
How it was run: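 MCF-7 cells in DMEM + 10% FBS, 384-well, exposed 6 h to an eight-point dilution series. Membrane integrity scored by high-content imaging of propidium iodide exclusion; bidirectional fit versus DMSO.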

[19] = CCTE_Harrill_HTTr_Apoptosis_MCF7: CCTE's 6-hour Apoptosis Assessment for the High-Throughput Transcriptomics (HTTr) Platform, in MCF-7 cells cultured in DMEM + 10% fetal bovine serum, Harrill Lab (AID 2284011; active means hit-call score of the fitted dose curve at least 0.9, where 1 is the maximum; inactive means score below 0.9)
How it was run: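 MCF-7 cells in DMEM + 10% FBS exposed 6 h to chemicals over an eight-point dilution series. Caspase-3/7 activation imaged by high-content CellEvent Green staining; fitted bidirectionally versus DMSO.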

Measured: AC50

PGR (gene 5241), sequence (P06401 whole entry, looked up): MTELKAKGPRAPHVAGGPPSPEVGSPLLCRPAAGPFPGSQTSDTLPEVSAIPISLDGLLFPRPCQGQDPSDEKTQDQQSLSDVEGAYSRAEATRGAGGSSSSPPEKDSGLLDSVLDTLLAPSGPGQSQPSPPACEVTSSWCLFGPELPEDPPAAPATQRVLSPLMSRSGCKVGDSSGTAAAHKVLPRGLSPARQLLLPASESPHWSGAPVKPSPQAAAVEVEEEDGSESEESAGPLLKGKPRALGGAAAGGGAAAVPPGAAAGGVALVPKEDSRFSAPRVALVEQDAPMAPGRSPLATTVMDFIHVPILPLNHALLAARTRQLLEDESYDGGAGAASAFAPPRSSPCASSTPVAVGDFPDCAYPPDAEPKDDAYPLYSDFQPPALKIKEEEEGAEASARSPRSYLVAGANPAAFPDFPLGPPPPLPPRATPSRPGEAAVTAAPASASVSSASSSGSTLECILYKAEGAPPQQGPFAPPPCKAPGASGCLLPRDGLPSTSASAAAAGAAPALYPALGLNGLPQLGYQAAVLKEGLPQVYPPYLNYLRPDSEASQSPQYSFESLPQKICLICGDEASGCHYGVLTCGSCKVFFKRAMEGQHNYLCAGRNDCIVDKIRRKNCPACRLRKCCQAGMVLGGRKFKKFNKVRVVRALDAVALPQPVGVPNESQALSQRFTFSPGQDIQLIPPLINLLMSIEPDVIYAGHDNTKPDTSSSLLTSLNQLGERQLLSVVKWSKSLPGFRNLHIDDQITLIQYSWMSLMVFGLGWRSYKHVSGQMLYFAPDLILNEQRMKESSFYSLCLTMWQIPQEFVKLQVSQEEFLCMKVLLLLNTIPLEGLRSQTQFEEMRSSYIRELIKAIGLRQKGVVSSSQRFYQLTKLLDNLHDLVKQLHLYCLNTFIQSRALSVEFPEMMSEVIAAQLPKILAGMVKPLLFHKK
Cellular tumor antigen p53 (Homo sapiens), sequence (P04637 whole entry, looked up): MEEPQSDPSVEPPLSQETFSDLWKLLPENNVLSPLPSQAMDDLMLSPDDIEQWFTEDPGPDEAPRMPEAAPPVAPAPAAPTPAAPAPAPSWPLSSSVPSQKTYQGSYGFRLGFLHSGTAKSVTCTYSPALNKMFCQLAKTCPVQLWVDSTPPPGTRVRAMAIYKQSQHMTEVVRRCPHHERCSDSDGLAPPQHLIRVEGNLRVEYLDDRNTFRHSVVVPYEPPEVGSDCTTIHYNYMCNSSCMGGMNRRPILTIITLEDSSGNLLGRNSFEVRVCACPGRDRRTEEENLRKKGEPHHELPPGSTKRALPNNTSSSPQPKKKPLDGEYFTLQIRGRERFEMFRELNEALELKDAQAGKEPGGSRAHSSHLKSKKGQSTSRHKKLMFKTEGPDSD
THRB (gene 7068), sequence (P10828 whole entry, looked up, the tested form may be a part): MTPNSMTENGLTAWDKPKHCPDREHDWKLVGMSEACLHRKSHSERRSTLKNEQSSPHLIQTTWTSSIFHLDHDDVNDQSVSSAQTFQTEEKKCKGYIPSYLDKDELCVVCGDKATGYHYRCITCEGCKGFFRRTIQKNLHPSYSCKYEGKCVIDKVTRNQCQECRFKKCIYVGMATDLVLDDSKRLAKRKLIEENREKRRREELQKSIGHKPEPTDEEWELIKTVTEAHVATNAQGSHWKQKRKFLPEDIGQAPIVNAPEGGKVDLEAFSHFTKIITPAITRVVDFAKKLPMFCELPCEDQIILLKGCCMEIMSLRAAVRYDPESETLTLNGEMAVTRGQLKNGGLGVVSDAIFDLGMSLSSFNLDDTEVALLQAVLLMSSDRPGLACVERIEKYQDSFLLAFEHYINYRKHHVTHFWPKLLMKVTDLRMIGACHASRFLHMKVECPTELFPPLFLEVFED
THRA (gene 7067), sequence (P10827 whole entry, looked up, the tested form may be a part): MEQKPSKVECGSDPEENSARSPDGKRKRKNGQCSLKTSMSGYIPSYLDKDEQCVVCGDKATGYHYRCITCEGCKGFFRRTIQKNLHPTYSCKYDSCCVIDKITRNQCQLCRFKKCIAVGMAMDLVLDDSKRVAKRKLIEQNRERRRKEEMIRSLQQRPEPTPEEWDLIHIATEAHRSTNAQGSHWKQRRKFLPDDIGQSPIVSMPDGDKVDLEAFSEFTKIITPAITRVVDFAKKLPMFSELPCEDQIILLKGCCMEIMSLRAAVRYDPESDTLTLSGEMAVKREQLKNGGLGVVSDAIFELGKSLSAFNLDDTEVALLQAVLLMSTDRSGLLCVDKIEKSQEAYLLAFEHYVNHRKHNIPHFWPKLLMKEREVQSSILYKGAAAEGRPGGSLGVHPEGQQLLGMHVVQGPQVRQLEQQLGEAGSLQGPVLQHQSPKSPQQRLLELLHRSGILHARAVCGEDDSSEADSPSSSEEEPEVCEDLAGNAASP
Retinoic acid receptor RXR-alpha (Homo sapiens), sequence (P19793 whole entry, looked up): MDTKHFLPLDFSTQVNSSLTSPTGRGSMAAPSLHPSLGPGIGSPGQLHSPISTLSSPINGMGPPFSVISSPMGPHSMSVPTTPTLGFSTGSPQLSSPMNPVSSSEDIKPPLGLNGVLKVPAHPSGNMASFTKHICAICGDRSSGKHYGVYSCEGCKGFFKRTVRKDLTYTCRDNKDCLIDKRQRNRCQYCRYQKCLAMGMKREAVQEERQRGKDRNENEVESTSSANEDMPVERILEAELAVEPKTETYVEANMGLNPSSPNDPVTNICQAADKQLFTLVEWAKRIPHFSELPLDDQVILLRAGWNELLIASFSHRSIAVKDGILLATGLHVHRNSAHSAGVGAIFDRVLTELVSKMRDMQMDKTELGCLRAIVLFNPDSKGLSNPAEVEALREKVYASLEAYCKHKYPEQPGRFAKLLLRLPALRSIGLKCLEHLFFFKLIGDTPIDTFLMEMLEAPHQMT

CN1C(=O)[C@@H](NC(=O)c2cc3ccccc3[nH]2)N=C(c2ccccc2)c2ccccc21
inactive: [1] | [2] | [3] | [4] | [5] | [6] | THRA (gene 7067) | THRB (gene 7068) | [7] | [8]

C=CCC1([C@H](C)CCC)C(=O)NC(=O)NC1=O
inactive: [1] | [2] | [4] | [9] | [5]

C#C[C@]1(O)CC[C@H]2[C@@H]3CCC4=CC(=O)CCC4=C3C=C[C@@]21CC
active: PGR (gene 5241) [10] 0.144 µM | PGR (gene 5241) [14] 0.00156 µM
not listed: [6] | THRA (gene 7067) | THRB (gene 7068) | [7] | [8] | [18] | [19]
inactive: all other assays above

CCCCCCBr
inactive: [1] | [2] | [3] | [4] | [5]

CN(C)c1ccc(N(C)C)cc1
inactive: [1] | [2] | [3] | [4] | [5]

C=CC(C)(CCC=C(C)C)OC(=O)c1ccccc1N (stereo not given)
inactive: [1] | [2] | [4] | [9] | [5]

[O-][Br+2]([O-])O
inactive: [1] | [2] | [3] | [5]

CN1CCc2cc3c(cc2C1O)OCO3 (stereo not given)
inactive: [9]
active: [1] 46.3 µM | [2] 61.2 µM | [4] 46.3 µM | [5] 46.3 µM

O=Cc1ccc(Cl)cc1Cl
inactive: [1] | [2] | [4] | [9] | [5]

COc1ccc(C(CN(C)C)C2(O)CCCCC2)cc1 (stereo not given)
inactive: [1] | [2] | [4] | [9] | [5]

Oc1cccc(Cl)c1Cl
inactive: [1] | [2] | [3] | [4] | [9] | [5]

C[C@]12CC[C@H]3[C@@H](CCC4=C(Cl)C(=O)CC[C@@]43C)[C@@H]1CC[C@@H]2O
inactive: [1] | [2] | [3] | [4] | [9] | [5] | [6] | THRB (gene 7068) | [8]

NC1=NC(=O)N2CC12 (stereo not given)
inactive: [1] | [2] | [3] | [4] | [5]

BrC(Br)Br
inactive: [1] | [2] | [3] | [4] | [5] | [18] | [19]

CCCCCCCCCCCCCCCl
inactive: [1] | [2] | [3] | [4] | [5]
